# Source: the supplement of paper PMC3334620
# Whole data set: some 33,000 sequences, median “E-score (-0.5 to 0.5)” near -0.032, cut for the highest 2% near 0.36. For the sample, the highest values were picked, then their nearest neighbours and some sequences at random.
# Molecular target: T1, Sko1 (UniProt Q02100)
# T1 sequence: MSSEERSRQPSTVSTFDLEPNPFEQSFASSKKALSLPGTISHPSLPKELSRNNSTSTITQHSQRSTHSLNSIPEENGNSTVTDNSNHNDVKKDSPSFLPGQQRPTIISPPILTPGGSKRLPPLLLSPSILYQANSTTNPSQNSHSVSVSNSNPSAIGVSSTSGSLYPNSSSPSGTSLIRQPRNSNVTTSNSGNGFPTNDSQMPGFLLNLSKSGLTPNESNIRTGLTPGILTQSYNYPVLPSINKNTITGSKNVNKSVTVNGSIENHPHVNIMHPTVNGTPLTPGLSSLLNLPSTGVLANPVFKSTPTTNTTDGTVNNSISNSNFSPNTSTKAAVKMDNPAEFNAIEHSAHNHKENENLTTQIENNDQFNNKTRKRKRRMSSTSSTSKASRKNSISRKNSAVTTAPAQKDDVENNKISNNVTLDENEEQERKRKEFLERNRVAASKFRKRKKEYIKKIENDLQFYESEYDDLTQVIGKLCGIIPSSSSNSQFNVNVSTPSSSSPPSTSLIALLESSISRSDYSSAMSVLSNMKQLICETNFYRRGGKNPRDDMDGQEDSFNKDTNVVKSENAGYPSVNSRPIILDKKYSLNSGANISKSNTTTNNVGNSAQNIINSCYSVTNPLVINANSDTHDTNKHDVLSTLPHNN
# Test: PBM E-score (8-mer binding enrichment) (E-score (-0.5 to 0.5)); higher = stronger / more preferred TF binding
# Conditions: protein concentration: 200 nM; construct: GST-full length
# How it was run: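 For each ungapped eight-base word taken together with its reverse complement, the Universal PBM Analysis Suite assigned an E-score. Binding data came from GST-tagged yeast transcription factors, applied at about 100-200 nM, on universal all-10-mer Agilent arrays made double-stranded by primer extension. Fluorescent anti-GST marked bound protein, and scans were normalised with masliner.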
row,Sequence,PBM E-score
1,GCACCTGC,-0.202
2,GCACGTAC,0.34
3,CGCTGAGA,-0.0923
4,GTCATGAA,0.221
5,AACGTACT,0.37
6,GCGTCGTA,0.234
7,AGTCATAG,-0.0111
8,AGCGTACT,-0.0878
9,AATCGTCA,0.423
10,AGTGACAC,0.191
11,TACGCCTA,0.208
12,AGTCAGTC,-0.02
13,ATGATGTA,0.459
14,CCAAAGAC,-0.098
15,GTACATGA,0.184
16,CCCGTAGG,-0.194
17,GCAGTCAA,-0.262
18,CGTTCGAG,0.189
19,GCGTGATA,0.145
20,ATATTACA,0.175
21,GGGACATA,-0.139
22,GATAGTCC,-0.141
23,CTGTGCTC,0.0303
24,AAAGACGA,0.172
25,CTGCTGAC,0.0145

row,Sequence,PBM E-score
1,ACGTGGGG,0.316
2,CATTAGCC,-0.188
3,CTCGTAGC,-0.0204
4,CGTCGTCC,-0.0443
5,AGGACGTA,0.374
6,ACGTCAGC,0.48
7,AATGAGTA,0.178
8,GGTCATAC,0.021
9,CGTAACGA,0.366
10,AATGACGA,0.476
11,ACGACGTC,0.367
12,CGCGTATC,0.232
13,ATACGTAT,0.487
14,GCCGTCAC,0.166
15,ATGTGACA,0.169
16,AATCAAAC,0.229
17,AACTCCAG,-0.205
18,ATTATGAC,0.349
19,CGTCATAC,0.486
20,AGGCGTAA,0.206
21,CCGTACGG,-0.262
22,GCCTACAA,-0.169
23,AGCTTGCA,0.0429
24,AAAGGGGT,-0.26
25,AGACTACG,0.136

row,Sequence,PBM E-score
1,CGTAATAC,0.451
2,CTCGGATC,-0.0845
3,GCGTAGGA,0.0517
4,TAGGGGGA,-0.251
5,CATGACCG,0.0181
6,CTGCCCGC,-0.0733
7,TAGGATGA,0.136
8,GAAACCCC,-0.221
9,AGTACGCG,0.236
10,AACTTTAG,0.247
11,AGGTCACC,-0.128
12,GTCGTAGA,0.166
13,CGCTGACG,0.389
14,AGTCATAA,0.0121
15,TAATGAAA,0.24
16,AGTCGGAA,-0.0901
17,TCGTCTCA,-0.0858
18,GGTCATGA,0.111
19,AGGACGTG,0.153
20,GTGATGCA,0.249
21,GGTTTGAC,0.0235
22,AGTGACAT,0.361
23,AGAGGGCT,-0.406
24,AGACAGCC,-0.219
25,CCACCGAA,-0.00284

row,Sequence,PBM E-score
1,CTAATATA,0.302
2,ACGTTATG,0.419
3,CAAGGCAA,-0.136
4,AAGTATCG,-0.0131
5,GCGTAGTA,0.279
6,CTACGTGC,0.354
7,AAAATTCC,-0.152
8,TATCGTGA,0.168
9,ATGTCCAC,0.116
10,CTGCGTCA,0.435
11,CACGTAGC,0.364
12,AATTAGGT,0.26
13,ACGTATGG,0.441
14,CGTCGCCA,0.0172
15,CGATGCAC,-0.0249
16,CCGTATCC,-0.133
17,ACCGTGCG,0.0174
18,GCGTAATA,0.421
19,ATCATACC,0.171
20,ATGTATAC,0.247
21,GTAATTTA,0.366
22,TGAGTACA,-0.0184
23,CACTGCAG,-0.064
24,CACCTGGC,-0.0659
25,CCGCGTCA,0.377

row,Sequence,PBM E-score
1,ACTCCTGA,-0.0495
2,CGTATATA,0.418
3,GGTCTGGA,-0.25
4,ACTTCTAA,-0.0244
5,GAATCATC,0.0732
6,AGTAACAG,-0.0766
7,CCACCTGA,-0.0745
8,AGATATTC,0.0644
9,AAATACGC,0.315
10,CGTCAATC,0.365
11,GCCACGGA,-0.215
12,ACGTAGGC,0.425
13,GCAGATGA,-0.0175
14,CACGTTAC,0.305
15,CTGGATGC,-0.36
16,ACGCAACG,0.377
17,ACAATACG,0.386
18,CCGTATTA,0.152
19,ACAGAGAG,-0.274
20,AAAGTAAC,0.0224
21,TCCGTCGA,-0.0164
22,AAGTTCCA,-0.0591
23,GTTCGTGA,-0.0757
24,CATACGCC,0.182
25,ACTCTCTC,-0.281

row,Sequence,PBM E-score
1,CATTTACG,0.369
2,TAATTCGA,0.198
3,CCCACGTA,0.39
4,TGGCCCAA,-0.0707
5,ATGATGTC,0.446
6,CGTCATGA,0.471
7,AAGCACGG,-0.00706
8,AGAAACAT,0.152
9,GTCATATA,0.373
10,TAGTATCA,0.187
11,CTAATGGA,-0.158
12,GGGCGCTA,-0.0254
13,ACGTCGCC,0.327
14,CGCAGCTC,-0.0758
15,CAGGGAGG,-0.23
16,GACACGGA,-0.224
17,CAATTCAC,0.049
18,CTCTAGGA,-0.335
19,AACTCGAG,-0.00786
20,AGTCGTTA,0.0683
21,AACTTTAC,0.171
22,CAATGATG,0.381
23,CCGGTCAA,-0.12
24,ACGATGTA,0.226
25,CCCTAGGC,-0.269

row,Sequence,PBM E-score
1,CTACGCAC,0.315
2,CAGTCATC,-0.204
3,AGCGCCGC,-0.199
4,AATGTCGT,0.371
5,GATCATAC,0.14
6,CGTACGAA,0.269
7,CGCTGTGC,-0.202
8,AGACGTCC,0.281
9,CCACGTAC,0.374
10,GTCACGTA,0.421
11,AAGTACGC,0.193
12,GTCTGGGA,-0.133
13,ACATCAGT,0.179
14,CGTCAATA,0.359
15,ACATTGAA,0.166
16,ATTAGGTC,0.207
17,GCGTCCAC,-0.0966
18,ACTACGCC,-0.00632
19,CTGGTCTC,-0.342
20,ATGTATTG,0.196
21,ATGTACGA,0.143
22,ACGCAATG,0.399
